Reference: PubChem BioAssay (NCI)
Where “and” joins values, the source holds several entries; their conditions need not be identical. Equal values may be shown once. Compounds without any hit were thinned out: in the full panel of roughly 79,000, 15% have a hit. Some structures have more than one record in an assay (separate samples or runs), and their calls can disagree. Calls of active or inactive are those of the source. Cut-off read from the data, not from the text of the source: active = growth inhibition above about 70%; inactive = the rest.

Key:
[1] = NCI Yeast Anticancer Drug Screen. Data for the rad52 strain (AID 147);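 note: 0% = growth of vehicle-treated control cultures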; conditions: S. cerevisiae rad52 mutant growth inhibition, stronger effect = higher value
Summary of the method: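 Measured: yeast growth inhibition. System: strain with a defined DNA damage repair alteration. Reference: vehicle-treated control cultures.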

[2] = NCI Yeast Anticancer Drug Screen. Data for the wt1 strain (AID 149);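 note: 0% = growth of vehicle-treated wt1 cultures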; conditions: S. cerevisiae wt1 strain (SPY 50644) growth inhibition, stronger effect = higher value
Summary of the method: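 Compounds are added to wt1 yeast cultures. Growth is then measured. Inhibition is expressed relative to vehicle-treated controls.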

[3] = NCI Yeast Anticancer Drug Screen. Data for the rad50EPP+ strain (AID 151);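 note: 0% = growth of vehicle-treated control cultures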; conditions: S. cerevisiae rad50 mutant strain, stronger effect = higher value
Summary of the method: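 One strain with a rad50 alteration (rad50EPP+) was compound-treated, its growth then compared to that of vehicle controls.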

[4] = NCI Yeast Anticancer Drug Screen. Data for the mgt1 strain (AID 153); conditions: S. cerevisiae mgt1 mutant growth inhibition, stronger effect = higher value
Summary of the method: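 After exposure of the mgt1 yeast mutant to compound, growth was measured and reported as inhibition compared with vehicle controls.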

[5] = NCI Yeast Anticancer Drug Screen. Data for the rad50 strain (AID 155);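 note: 0% = growth of vehicle-only cultures of the same strain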; conditions: S. cerevisiae rad50 strain growth inhibition, stronger effect = higher value
Summary of the method: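 Inhibition values express reduced yeast growth in compound-treated cultures relative to vehicle-treated controls.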

[6] = NCI Yeast Anticancer Drug Screen. Data for the mec2-1 strain (AID 157); conditions: S. cerevisiae mec2-1 strain, stronger effect = higher value
Summary of the method: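 Test agents were screened against the mec2-1 yeast strain, with defined DNA repair or cell cycle alteration. Growth was scored as inhibition against vehicle-only controls.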

[7] = NCI Yeast Anticancer Drug Screen. Data for the rad14 strain (AID 159);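 note: 0% = growth of vehicle-treated control cultures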; conditions: S. cerevisiae rad14 strain growth inhibition, stronger effect = higher value
Summary of the method: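 A mutant yeast strain defective in DNA damage repair is treated with compound; inhibition of its growth is scored against untreated, vehicle-exposed cultures.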

[8] = NCI Yeast Anticancer Drug Screen. Data for the sgs1 mgt1 strain (AID 161);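 note: 0% = growth of cultures given vehicle only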; conditions: S. cerevisiae sgs1 mgt1 strain, stronger effect = higher value
Summary of the method: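 Genetically altered yeast, compound exposure, growth inhibition relative to vehicle.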

[9] = NCI Yeast Anticancer Drug Screen. Data for the CLN2oe strain (AID 163);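 note: 0% = growth of vehicle-only control cultures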; conditions: S. cerevisiae CLN2oe strain, stronger effect = higher value
Summary of the method: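 Here, growth inhibition in a cell-cycle-altered yeast strain after compound exposure was quantified against vehicle control growth.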

[10] = NCI Yeast Anticancer Drug Screen. Data for the cln2 rad14 strain (AID 165);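 note: 0% = growth equal to vehicle treated cultures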; conditions: S. cerevisiae cln2 rad14 strain, stronger effect = higher value
Summary of the method: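 Growth of compound-exposed yeast (cln2 rad14 genotype) measured and expressed as inhibition relative to vehicle.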

[11] = NCI Yeast Anticancer Drug Screen. Data for the bub3 strain (AID 167); conditions: S. cerevisiae bub3 mutant strain, stronger effect = higher value
Summary of the method: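 Steps: expose the mutant yeast strain to compound; grow alongside vehicle-treated cultures; measure growth; express inhibition against the vehicle cultures.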

[12] = NCI Yeast Anticancer Drug Screen. Data for the wt2 strain (AID 169);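 note: 0% = growth of vehicle-treated yeast cultures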; conditions: S. cerevisiae wt2 strain growth inhibition, stronger effect = higher value
Summary of the method: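 Genetically defined yeast strains from a DNA-repair/cell-cycle panel were used. Compound-exposed yeast growth was measured, and the inhibition was calculated relative to vehicle treatment.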

[13] = NCI Yeast Anticancer Drug Screen. Data for the mlh1 strain (AID 171);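 note: 0% = growth of vehicle-treated control cultures of the same strain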; conditions: S. cerevisiae mlh1 strain growth inhibition, stronger effect = higher value
Summary of the method: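 Here the genetically defined yeast mutant is grown with each compound, and the extent to which its growth falls below that of vehicle-exposed cells is reported.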

[14] = NCI Yeast Anticancer Drug Screen. Data for the sgs1 strain (AID 173);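 note: 0% = growth of vehicle-only control cultures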; conditions: S. cerevisiae sgs1 mutant, stronger effect = higher value
Summary of the method: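 Relative growth inhibition, referenced to vehicle, was determined in a yeast strain with a defined alteration affecting DNA damage repair or cell cycle control after compound exposure.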

[15] = NCI Yeast Anticancer Drug Screen. Data for the mlh1 rad18 strain (AID 175); conditions: S. cerevisiae mlh1 rad18 strain growth inhibition, stronger effect = higher value
Summary of the method: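 In this whole-cell yeast screen, a strain with altered DNA damage repair is challenged with compound, and its growth is measured against matched vehicle-treated controls.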

[16] = NCI Yeast Anticancer Drug Screen. Data for the rad18 strain (AID 177); conditions: S. cerevisiae rad18 mutant growth inhibition, stronger effect = higher value
Summary of the method: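 Screen uses a yeast strain with a defined lesion in DNA damage repair; compound effect is read as loss of growth compared to untreated vehicle cultures.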

[17] = at 5.0 µM (retest, dose inferred, filed as 0.5)
[18] = at 50.0 µM (retest, dose inferred, filed as 5.0)

## COc1cc([C@@H]2c3cc4c(cc3[C@@H](Nc3ccc(NC(=O)c5cc([N+](=O)[O-])cn5C)cc3)[C@H]3COC(=O)[C@H]23)OCO4)cc(OC)c1O
[1]; at 1.2 µM
  growth inhibition: 25% (inactive)
[1]; at 3.7 µM
  growth inhibition: 84% (active)
[1]; at 11.0 µM
  growth inhibition: 92% (active)
[1]; at 33.0 µM
  growth inhibition: 91% (active)
[1]; at 100.0 µM
  growth inhibition: 93% (active)
[2]; at 1.2 µM
  growth inhibition: 9% (inactive)
[2]; at 3.7 µM
  growth inhibition: 20% (inactive)
[2]; at 11.0 µM
  growth inhibition: 26% (inactive)
[2]; at 33.0 µM
  growth inhibition: 32% (inactive)
[2]; at 100.0 µM
  growth inhibition: 36% (inactive)
[3]; at 1.2 µM
  growth inhibition: 4% (inactive)
[3]; at 3.7 µM
  growth inhibition: 10% (inactive)
[3]; at 11.0 µM
  growth inhibition: 27% (inactive)
[3]; at 33.0 µM
  growth inhibition: 14% (inactive)
[3]; at 100.0 µM
  growth inhibition: 22% (inactive)
[4]; at 1.2 µM
  growth inhibition: -3% (inactive)
[4]; at 3.7 µM
  growth inhibition: 5% (inactive)
[4]; at 11.0 µM
  growth inhibition: 14% (inactive)
[4]; at 33.0 µM
  growth inhibition: 35% (inactive)
[4]; at 100.0 µM
  growth inhibition: 41% (inactive)
[5]; at 1.2 µM
  growth inhibition: 11% (inactive)
[5]; at 3.7 µM
  growth inhibition: 74% (active)
[5]; [17]
  growth inhibition: 92% (active) and 96% (active)
[5]; at 11.0 µM
  growth inhibition: 88% (active)
[5]; at 33.0 µM
  growth inhibition: 92% (active)
[5]; [18]
  growth inhibition: 95% (active) and 97% (active)
[5]; at 50.0 µM
  growth inhibition: 67.5% (inactive) and 75.9% (active)
[5]; at 100.0 µM
  growth inhibition: 92% (active)
[6]; at 1.2 µM
  growth inhibition: -16% (inactive)
[6]; at 3.7 µM
  growth inhibition: 6% (inactive)
[6]; [17]
  growth inhibition: 38% (inactive) and 52% (inactive)
[6]; at 11.0 µM
  growth inhibition: 42% (inactive)
[6]; at 33.0 µM
  growth inhibition: 66% (inactive)
[6]; [18]
  growth inhibition: 79% (active) and 96% (active)
[6]; at 50.0 µM
  growth inhibition: 67.5% (inactive) and 74.8% (active)
[6]; at 100.0 µM
  growth inhibition: 74% (active)
[7]; at 1.2 µM
  growth inhibition: 4% (inactive)
[7]; at 3.7 µM
  growth inhibition: 16% (inactive)
[7]; at 11.0 µM
  growth inhibition: 18% (inactive)
[7]; at 33.0 µM
  growth inhibition: 50% (inactive)
[7]; at 100.0 µM
  growth inhibition: 59% (inactive)
[8]; [17]
  growth inhibition: 16% (inactive) and 54% (inactive)
[8]; [18]
  growth inhibition: 53% (inactive) and 93% (active)
[8]; at 50.0 µM
  growth inhibition: 47.5% (inactive) and 67% (inactive)
[9]; at 1.2 µM
  growth inhibition: 19% (inactive)
[9]; at 3.7 µM
  growth inhibition: 23% (inactive)
[9]; at 11.0 µM
  growth inhibition: 44% (inactive)
[9]; at 33.0 µM
  growth inhibition: 58% (inactive)
[9]; at 100.0 µM
  growth inhibition: 77% (active)
[10]; [17]
  growth inhibition: 16% (inactive) and 22% (inactive)
[10]; [18]
  growth inhibition: 50% (inactive) and 84% (active)
[10]; at 50.0 µM
  growth inhibition: 47% (inactive) and 49.9% (inactive)
[11]; at 1.2 µM
  growth inhibition: -10% (inactive)
[11]; at 3.7 µM
  growth inhibition: 0% (inactive)
[11]; [17]
  growth inhibition: 19% (inactive) and 42% (inactive)
[11]; at 11.0 µM
  growth inhibition: 14% (inactive)
[11]; at 33.0 µM
  growth inhibition: 36% (inactive)
[11]; [18]
  growth inhibition: 46% (inactive) and 90% (active)
[11]; at 50.0 µM
  growth inhibition: 26.8% (inactive) and 51.2% (inactive)
[11]; at 100.0 µM
  growth inhibition: 43% (inactive)
[12]; at 1.2 µM
  growth inhibition: -28% (inactive)
[12]; at 3.7 µM
  growth inhibition: -12% (inactive)
[12]; at 11.0 µM
  growth inhibition: -8% (inactive)
[12]; at 33.0 µM
  growth inhibition: 6% (inactive)
[12]; at 100.0 µM
  growth inhibition: 17% (inactive)
[13]; at 1.2 µM
  growth inhibition: -15% (inactive)
[13]; at 3.7 µM
  growth inhibition: 5% (inactive)
[13]; at 11.0 µM
  growth inhibition: 22% (inactive)
[13]; at 33.0 µM
  growth inhibition: 39% (inactive)
[13]; at 100.0 µM
  growth inhibition: 53% (inactive)
[14]; at 1.2 µM
  growth inhibition: -6% (inactive)
[14]; at 3.7 µM
  growth inhibition: 6% (inactive)
[14]; at 11.0 µM
  growth inhibition: 30% (inactive)
[14]; at 33.0 µM
  growth inhibition: 44% (inactive)
[14]; at 100.0 µM
  growth inhibition: 49% (inactive)
[15]; [17]
  growth inhibition: 37% (inactive) and 80% (active)
[15]; [18]
  growth inhibition: 62% (inactive) and 95% (active)
[15]; at 50.0 µM
  growth inhibition: 20.1% (inactive) and 74.3% (active)
[16]; at 1.2 µM
  growth inhibition: -9% (inactive)
[16]; at 3.7 µM
  growth inhibition: 3% (inactive)
[16]; at 11.0 µM
  growth inhibition: 27% (inactive)
[16]; at 33.0 µM
  growth inhibition: 43% (inactive)
[16]; at 100.0 µM
  growth inhibition: 53% (inactive)
